Source: PubChem BioAssay AID1159580 (chemical genetic matrix, 2015)
Several values for one entry are separate records, joined by “and”; a condition that tells them apart may be missing. Equal values may be shown once. Hit rate of the full screen: of about 5,500 compounds, about 2,000 (36%) were called active. Not shown: some 18% with an inconclusive outcome. Cut-off read from the data, not from the text of the source: active = normalized growth mostly below about 0.91 (no sharp cut-off); inconclusive = no clear call, values can overlap the other calls; inactive = mostly above about 0.92. This is one part of the list.

Test: chemical genetic growth profiling, strain panel (AID 1159580);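 note: tested at 20 µM; growth read once vehicle control cultures reached saturation at 30 °C; 1 = growth at the plate median or of vehicle wells; lower values mean less growth of the strain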
Settings: growth OD

Measured: normalized growth

NC(N)=NCCCCN=C(N)N
inactive: S. cerevisiae deletion strains, locus YKL009W, strain mrt4, hits give low values 1 | S. cerevisiae deletion strains, locus YKL068W, hits give low values 0.988 | S. cerevisiae deletion strains, locus YKL085W, strain MDH1 (second series), hits give low values 1.03 | S. cerevisiae deletion strains, locus YKL085W, strain MDH1, hits give low values 1.03 | S. cerevisiae deletion strains, locus YKL160W, strain elf1, hits give low values 1.02 | S. cerevisiae deletion strains, locus YKL190W, strain CNB1, hits give low values 0.985 | S. cerevisiae deletion strains, locus YKR001C, strain vps1, hits give low values 1.01 | S. cerevisiae deletion strains, locus YKR026C, strain gcn3, hits give low values 0.995 | S. cerevisiae deletion strains, locus YKR091W, strain srl3, hits give low values 1 | S. cerevisiae deletion strains, locus YLL001W, strain dnm1, hits give low values 1.01 | S. cerevisiae deletion strains, locus YLL026W, hits give low values 1.01 | S. cerevisiae deletion strains, locus YLL041C, strain sdh2, hits give low values 0.986 | S. cerevisiae deletion strains, locus YLR027C, strain aat2, hits give low values 1 | S. cerevisiae deletion strains, locus YLR039C, strain RIC1, hits give low values 0.99 | S. cerevisiae deletion strains, locus YLR058C, strain SHM2, hits give low values 0.972 | S. cerevisiae deletion strains, locus YLR102C, strain apc9, hits give low values 0.993 | S. cerevisiae deletion strains, locus YLR113W, strain HOG1, hits give low values 0.97 | S. cerevisiae deletion strains, locus YLR221C, strain rsa3, hits give low values 1.04 | S. cerevisiae deletion strains, locus YLR258W, strain gsy2, hits give low values 1.01 | S. cerevisiae deletion strains, locus YLR262C, strain YPT6 (second series), hits give low values 1.02 | S. cerevisiae deletion strains, locus YLR262C, strain YPT6, hits give low values 0.963 | S. cerevisiae deletion strains, locus YLR268W, strain sec22, hits give low values 0.978 | S. cerevisiae deletion strains, locus YLR320W, strain mms22, hits give low values 1.05 | S. cerevisiae deletion strains, locus YLR330W, strain CHS5, hits give low values 0.993 | S. cerevisiae deletion strains, locus YLR342W, strain FKS1 (second series), hits give low values 1.03 | S. cerevisiae deletion strains, locus YLR342W, strain FKS1, hits give low values 0.993 | S. cerevisiae deletion strains, locus YLR357W, strain rsc2, hits give low values 0.998 | S. cerevisiae deletion strains, locus YLR370C, strain arc18, hits give low values 0.991 | S. cerevisiae deletion strains, locus YLR371W, strain rom2, hits give low values 0.95 | S. cerevisiae deletion strains, locus YLR384C, strain iki3, hits give low values 0.997 | S. cerevisiae deletion strains, locus YLR418C, strain cdc73, hits give low values 0.971 | S. cerevisiae deletion strains, locus YML016C, strain PPZ1, hits give low values 0.992 | S. cerevisiae deletion strains, locus YML032C, strain rad52, hits give low values 1.01 | S. cerevisiae deletion strains, locus YML120C, strain ndi1, hits give low values 0.998 | S. cerevisiae deletion strains, locus YML124C, strain tub3, hits give low values 0.997 | S. cerevisiae deletion strains, locus YMR058W, strain fet3, hits give low values 0.998 | S. cerevisiae deletion strains, locus YMR078C, strain ctf18, hits give low values 0.992 | S. cerevisiae deletion strains, locus YMR125W, strain sto1, hits give low values 0.963 | S. cerevisiae deletion strains, locus YMR129W, hits give low values 1 | S. cerevisiae deletion strains, locus YMR205C, strain PFK2, hits give low values 1.03 | S. cerevisiae deletion strains, locus YMR223W, strain ubp8, hits give low values 1.01 | S. cerevisiae deletion strains, locus YMR231W, strain pep5, hits give low values 0.993 | S. cerevisiae deletion strains, locus YMR263W, strain SAP30, hits give low values 0.953 and 0.994 | S. cerevisiae deletion strains, locus YMR307W, strain GAS1, hits give low values 1.06 and 0.991 | S. cerevisiae deletion strains, locus YNL067W, strain RPL9B, hits give low values 0.972 | S. cerevisiae deletion strains, locus YNL071W, strain lat1, hits give low values 0.991 | S. cerevisiae deletion strains, locus YNL128W, strain TEP1, hits give low values 0.92 and 0.999 | S. cerevisiae deletion strains, locus YNL153C, strain GIM3, hits give low values 0.978 | S. cerevisiae deletion strains, locus YNL175C, strain NOP13, hits give low values 1.01 | S. cerevisiae deletion strains, locus YNL183C, strain NPR1, hits give low values 0.92 | S. cerevisiae deletion strains, locus YNL197C, strain WHI3, hits give low values 1.02 | S. cerevisiae deletion strains, locus YNL209W, strain ssb2, hits give low values 1.01 | S. cerevisiae deletion strains, locus YNL224C, strain SQS1, hits give low values 1.01 | S. cerevisiae deletion strains, locus YNL233W, strain BNI4, hits give low values 0.979 | S. cerevisiae deletion strains, locus YNL248C, strain rpa49, hits give low values 0.967 | S. cerevisiae deletion strains, locus YNL250W, strain rad50, hits give low values 0.98 | S. cerevisiae deletion strains, locus YNL271C, strain bni1, hits give low values 0.994 | S. cerevisiae deletion strains, locus YNL298W, strain CLA4, hits give low values 0.994 | S. cerevisiae deletion strains, locus YNL307C, strain MCK1, hits give low values 1.01 | S. cerevisiae deletion strains, locus YNL322C, strain KRE1 (second series), hits give low values 1 | S. cerevisiae deletion strains, locus YNL322C, strain KRE1, hits give low values 0.977 | S. cerevisiae deletion strains, locus YNR049C, strain mso1, hits give low values 0.997 | S. cerevisiae deletion strains, locus YNR052C, strain pop2, hits give low values 0.997 | S. cerevisiae deletion strains, locus YOL006C, strain TOP1, hits give low values 0.957 | S. cerevisiae deletion strains, locus YOL012C, strain htz1 0.788 | S. cerevisiae deletion strains, locus YOL147C, strain pex11, hits give low values 0.993 | S. cerevisiae deletion strains, locus YOR001W, strain rrp6, hits give low values 0.97 | S. cerevisiae deletion strains, locus YOR061W, strain CKA2, hits give low values 0.955 | S. cerevisiae deletion strains, locus YOR069W, strain VPS5, hits give low values 0.999 | S. cerevisiae deletion strains, locus YOR070C, strain gyp1, hits give low values 1.02 | S. cerevisiae deletion strains, locus YOR080W, strain dia2, hits give low values 1.01 | S. cerevisiae deletion strains, locus YOR083W, strain WHI5 (second series), hits give low values 0.988 | S. cerevisiae deletion strains, locus YOR083W, strain WHI5, hits give low values 1.04 | S. cerevisiae deletion strains, locus YOR106W, strain vam3, hits give low values 1.03 | S. cerevisiae deletion strains, locus YOR136W, strain idh2, hits give low values 0.997 | S. cerevisiae deletion strains, locus YOR144C, strain elg1, hits give low values 0.999 | S. cerevisiae deletion strains, locus YOR184W, strain ser1, hits give low values 1.03 | S. cerevisiae deletion strains, locus YOR231W, strain MKK1, hits give low values 0.968 | S. cerevisiae deletion strains, locus YOR265W, strain rbl2, hits give low values 1.01 | S. cerevisiae deletion strains, locus YOR270C, strain vph1, hits give low values 0.991 | S. cerevisiae deletion strains, locus YOR290C, strain snf2, hits give low values 0.968 | S. cerevisiae deletion strains, locus YOR316C, strain cot1, hits give low values 0.988 | S. cerevisiae deletion strains, locus YPL051W, strain arl3, hits give low values 1.04 | S. cerevisiae deletion strains, locus YPL055C, strain LGE1, hits give low values 0.95 and 0.989 | S. cerevisiae deletion strains, locus YPL078C, strain atp4, hits give low values 1.01 | S. cerevisiae deletion strains, locus YPL106C, strain sse1, hits give low values 1.01 | S. cerevisiae deletion strains, locus YPL240C, strain hsp82, hits give low values 1.01 | S. cerevisiae deletion strains, locus YPL241C, strain CIN2, hits give low values 0.988 and 0.994 | S. cerevisiae deletion strains, locus YPL256C, strain CLN2, hits give low values 0.979 | S. cerevisiae deletion strains, locus YPR119W, strain clb2, hits give low values 1 | S. cerevisiae deletion strains, locus YPR141C, strain kar3, hits give low values 0.975 | S. cerevisiae deletion strains, locus YPR163C, strain tif3, hits give low values 1 | S. cerevisiae deletion strains, locus YPR167C, strain met16, hits give low values 0.988 | S. cerevisiae deletion strains, strain wtn01, hits give low values 0.983 | S. cerevisiae strains, strain wild type, hits give low values 0.998
